Unmarked numbers belong to inactive results. Records with an inconclusive call do not appear. Where a call stands in place of a potency, no number is given. Calls of active or inactive are those of the source. Unless noted, calls come from the whole dose curve; as a rule, active = well fitted curve in the direction sought with a large enough effect in the repeat runs; inconclusive = weak or mixed curves; inactive = flat fitted curve, though single readings scatter. Starred links: 1 amine or outer side, 2 acyl side, 3 side chain; linkers in the order of their positions; H or OH if unused. Positions of bridges follow the written chain, without caps; N, C: chain ends. Non-standard residues stand in square brackets, D forms with d. Residues, ends and D or L forms follow the SMILES beside them. Chains are numbered I, II in the order given. Actinocin(9to1) = Cc1c2oc3c(C)ccc(C(=O)[*:1])c3nc-2c(C(=O)[*:2])c(N)c1=O; NMeV = CN[C@H](C(=O)O)C(C)C; Sar = CNCC(=O)O
Key:
[1] = qHTS assay to test for compound auto fluorescence at 535 nm (green) in HEK293 cells (AID 720680)
[2] = qHTS assay to test for compound auto fluorescence at 460 nm (blue) in HEK293 cell free culture (AID 720681)
Outline: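 Compounds were added to cell-free DMEM with 10% FBS and fluorescence read directly. The blue channel used 405 nm excitation and 460 nm emission, with triamterene as the reference fluorophore.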

[3] = qHTS assay to test for compound auto fluorescence at 535 nm (green) in HEK293 cell free culture (AID 720682)
Outline: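 Measurement is a direct plate read of green fluorescence (485 nm in, 535 nm out) after compound addition to serum-supplemented DMEM lacking cells, with fluorescein used to express intensities.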

[4] = qHTS assay to test for compound auto fluorescence at 590 nm (red) in HEK293 cell free culture (AID 720683)
Outline: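 Cell-free wells of DMEM with 10% FBS received compound, and intrinsic fluorescence was read at excitation/emission 540/590 nm. Values expressed as equivalence to Rose Bengal sodium.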

[5] = qHTS assay to test for compound auto fluorescence at 590 nm (red) in HepG2 cell free culture (AID 720684)
Outline: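 Rose Bengal sodium served as the reference for red signal. Test compounds were dispensed into serum-containing MEM (10% FBS) without cells, and plates were read at 540/590 nm.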

[6] = qHTS assay to test for compound auto fluorescence at 460 nm (blue) in HepG2 cell free culture (AID 720685)
Outline: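 Cell-free plates of MEM plus 10% FBS received 23 nL compound or DMSO vehicle; blue-channel (405/460 nm) intensity scored against triamterene as reference fluorophore.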

[7] = qHTS assay to test for compound auto fluorescence at 535 nm (green) in HepG2 cell free culture (AID 720686)
[8] = qHTS assay to test for compound auto fluorescence at 460 nm (blue) in HepG2 cells (AID 720687)
Outline: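 HepG2 cells in MEM with 10% FBS, attached overnight at 37 C, were exposed to compound or DMSO for 1 hr at 37 C, 5% CO2. Blue fluorescence was read at 405/460 nm, with triamterene as reference fluorophore.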

[9] = biological target: Glucocorticoid receptor (Homo sapiens) (UniProt P04150); experiment: qHTS assay to identify small molecule antagonists of the glucocorticoid receptor (GR) signaling pathway (AID 720692; active = well fitted inhibition curve with a large enough effect in the signal ratio in the repeat runs, not every such curve was filed as active; the % refers to the signal ratio; note: potency is the fitted concentration of half-maximal effect)
Outline: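 GRE-bla HeLa line, dex-stimulated (5 nM final). Compound exposure 18 h, 37 C. Beta-lactamase FRET read after 2 h RT substrate.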

[10] = biological target: Glucocorticoid receptor (Homo sapiens) (UniProt P04150); experiment: qHTS assay to identify small molecule agonists of the glucocorticoid receptor (GR) signaling pathway (AID 720691; active = well fitted activation curve with a large enough effect in the signal ratio in the repeat runs, not every such curve was filed as active; the % refers to the signal ratio)
Outline: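 A HeLa cervical cancer line expressing GR and a glucocorticoid response element-driven beta-lactamase gene is treated with compounds for 18 h; LiveBLAzer B/G FRET substrate is then applied and fluorescence read.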

Glucocorticoid receptor (Homo sapiens), sequence (P04150 whole entry, looked up): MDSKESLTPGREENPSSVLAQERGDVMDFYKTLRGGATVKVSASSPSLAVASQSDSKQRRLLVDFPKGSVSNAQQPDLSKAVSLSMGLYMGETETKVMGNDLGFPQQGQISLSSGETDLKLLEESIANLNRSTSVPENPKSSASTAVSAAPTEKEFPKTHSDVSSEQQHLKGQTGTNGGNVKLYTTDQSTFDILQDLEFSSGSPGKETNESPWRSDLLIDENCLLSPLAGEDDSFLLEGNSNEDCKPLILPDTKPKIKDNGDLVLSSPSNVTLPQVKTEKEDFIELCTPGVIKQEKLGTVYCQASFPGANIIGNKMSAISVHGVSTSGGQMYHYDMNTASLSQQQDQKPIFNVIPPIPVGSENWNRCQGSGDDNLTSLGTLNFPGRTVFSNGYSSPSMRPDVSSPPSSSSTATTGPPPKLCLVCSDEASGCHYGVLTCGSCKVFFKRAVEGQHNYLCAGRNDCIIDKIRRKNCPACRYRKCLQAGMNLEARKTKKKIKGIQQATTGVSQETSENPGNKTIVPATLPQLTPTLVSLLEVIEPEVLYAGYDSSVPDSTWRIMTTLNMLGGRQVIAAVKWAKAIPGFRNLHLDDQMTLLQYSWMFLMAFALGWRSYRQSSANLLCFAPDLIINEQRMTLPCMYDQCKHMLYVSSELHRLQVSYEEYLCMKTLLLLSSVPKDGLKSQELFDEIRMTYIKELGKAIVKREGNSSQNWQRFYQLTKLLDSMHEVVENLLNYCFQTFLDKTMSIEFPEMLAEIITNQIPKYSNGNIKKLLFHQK

Row | Compound | Potency [1] | Potency [2] | Potency [3] | outcome [4] | outcome [5] | Potency [6] | Potency [7] | Potency [8] | Potency [9] | Potency [10] | fluorescence, % of fluorescein [1] | fluorescence, % of fluorescent control [2] | activity change [3] | fluorescence, % of fluorescent control [4] | fluorescence, % of Rose Bengal [5] | fluorescence, % of fluorescent control [6] | fluorescence, % of fluorescein control [7] | fluorescence, % of fluorescent control [8]
1 | Cc1c2oc3c(C)ccc(C(=O)N[C@@H]4C(=O)N[C@H](C(C)C)C(=O)N5CCC[C@H]5C(=O)N(C)CC(=O)N(C)[C@@H](C(C)C)C(=O)O[C@@H]4C)c3nc-2c(C(=O)N[C@@H]2C(=O)N[C@H](C(C)C)C(=O)N3CCC[C@H]3C(=O)N(C)CC(=O)N(C)[C@@H](C(C)C)C(=O)O[C@@H]2C)c(N)c1=O (I: T[dV]P[Sar][NMeV] / II: T[dV]P[Sar][NMeV]; ester I:1-I:C, II:1-II:C; linker I:N-II:N via Actinocin(9to1)) | inactive | inactive | inactive | inactive | inactive | inactive | inactive | inactive | 134 nM (active) |  |  |  |  |  |  |  |  | 
2 | C=CC(=O)OCCCCCCCC | inactive | inactive | inactive | inactive | inactive | inactive | inactive | inactive | inactive | inactive |  |  |  |  |  |  |  | 
3 | NC12CC3CC(CC(C3)C1)C2 | inactive | inactive | inactive | inactive | inactive | inactive | inactive | inactive | inactive | inactive |  |  |  |  |  |  |  | 
4 | CCOc1ccccc1C(N)=O | inactive | inactive | inactive | inactive | inactive | inactive | inactive | inactive | inactive | inactive |  |  |  |  |  |  |  | 
5 | O=C(O)c1cn(-c2ccc(F)cc2)c2cc(N3CCNCC3)c(F)cc2c1=O | inactive | inactive | inactive | inactive | inactive | inactive | inactive | inactive | inactive | inactive |  |  |  |  |  |  |  | 
6 | COc1nc(C)nc(Cl)c1NC1=NCCN1 |  |  |  |  |  |  |  |  | inactive | inactive | -0.014% [at 18.6 µM] | 0.165% [at 18.6 µM] | 0.0521% [at 18.6 µM, stronger effect = higher value] | 0.101% [at 18.6 µM] | 0.527% [at 18.6 µM] | 0.0137% [at 18.6 µM] | 0.0146% [at 18.6 µM] | 0.0089% [at 18.6 µM]
7 | Cc1cccc(O)c1C | inactive | inactive | inactive | inactive | inactive | inactive | inactive | inactive | inactive | inactive |  |  |  |  |  |  |  | 
8 | CCc1cc(C(C)(C)C)c(O)c(C(C)(C)C)c1 | inactive | inactive | inactive | inactive | inactive | inactive | inactive | inactive | inactive | inactive |  |  |  |  |  |  |  | 
9 | CCN(CC)C(=O)Nc1ccc(OCC(O)CNC(C)(C)C)c(C(C)=O)c1 (stereo not drawn) | inactive | inactive | inactive | inactive | inactive | inactive | inactive | inactive | inactive | inactive |  |  |  |  |  |  |  | 
10 | CCN(CC)C(=S)SSC(=S)N(CC)CC | inactive | inactive | inactive | inactive | inactive | inactive | inactive | inactive | inactive | inactive |  |  |  |  |  |  |  | 
11 | CNC1(C)C2CCC(C2)C1(C)C (stereo not drawn) | inactive | inactive | inactive | inactive | inactive | inactive | inactive | inactive | inactive | inactive |  |  |  |  |  |  |  | 
12 | CC1COC(=O)O1 (stereo not drawn) | inactive | inactive | inactive | inactive | inactive | inactive | inactive | inactive | inactive | inactive |  |  |  |  |  |  |  | 
13 | Cc1occc(=O)c1OC(=O)C(C)C | inactive | inactive | inactive | inactive | inactive | inactive | inactive | inactive | inactive | inactive |  |  |  |  |  |  |  | 
14 | CC(C)(O)CCC(C)(C)O | inactive | inactive | inactive | inactive | inactive | inactive | inactive | inactive | inactive | inactive |  |  |  |  |  |  |  | 
15 | CNCCC(Oc1ccc(C(F)(F)F)cc1)c1ccccc1 (stereo not drawn) | inactive | inactive | inactive | inactive | inactive | inactive | inactive | inactive | inactive | inactive |  |  |  |  |  |  |  | 
16 | CC(C)(C)NC(=O)[C@@H]1CN(Cc2cccnc2)CCN1C[C@@H](O)C[C@@H](Cc1ccccc1)C(=O)N[C@H]1c2ccccc2C[C@H]1O | inactive | inactive | inactive | inactive | inactive | inactive | inactive | inactive | inactive | inactive |  |  |  |  |  |  |  | 
17 | COC(=O)/C=C/c1ccccc1 | inactive | inactive | inactive | inactive | inactive | inactive | inactive | inactive | inactive | inactive |  |  |  |  |  |  |  | 
18 | c1ccc2n[nH]nc2c1 | inactive | inactive | inactive | inactive | inactive | inactive | inactive | inactive | inactive | inactive |  |  |  |  |  |  |  | 
19 | CC[C@H]1CN2CCc3cc(OC)c(OC)cc3[C@@H]2C[C@@H]1C[C@H]1NCCc2cc(OC)c(OC)cc21 | inactive | inactive | inactive | inactive | inactive | inactive | inactive | inactive | 1510 nM (active) | inactive |  |  |  |  |  |  |  | 
20 | c1cc(C(c2ccc(OCC3CO3)cc2)C(c2ccc(OCC3CO3)cc2)c2ccc(OCC3CO3)cc2)ccc1OCC1CO1 (stereo not drawn) | inactive | inactive | inactive | inactive | inactive | inactive | inactive |  | inactive | inactive |  |  |  |  |  |  |  | 
21 | OCCN1CCNCC1 | inactive | inactive | inactive | inactive | inactive | inactive | inactive | inactive | inactive | inactive |  |  |  |  |  |  |  | 

Reference: PubChem BioAssay (Tox21)
